About 14,000 (4.5%) of roughly 310,000 compounds showed an effect of 50% or more. Effects have a minus sign here. Only a selection was taken, and strong results are over-represented in it overall.
Molecular target: human ether-à-go-go-related gene (hERG) potassium channel (human, UniProt Q12809)
Assay: primary screen, population patch clamp on CHO cells stably expressing hERG; higher = less effect of the substance
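Note: peak tail current of the secondary pulse compared with the same well before compound.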

Chain of human ether-à-go-go-related gene (hERG) potassium channel (Q12809 whole entry, looked up): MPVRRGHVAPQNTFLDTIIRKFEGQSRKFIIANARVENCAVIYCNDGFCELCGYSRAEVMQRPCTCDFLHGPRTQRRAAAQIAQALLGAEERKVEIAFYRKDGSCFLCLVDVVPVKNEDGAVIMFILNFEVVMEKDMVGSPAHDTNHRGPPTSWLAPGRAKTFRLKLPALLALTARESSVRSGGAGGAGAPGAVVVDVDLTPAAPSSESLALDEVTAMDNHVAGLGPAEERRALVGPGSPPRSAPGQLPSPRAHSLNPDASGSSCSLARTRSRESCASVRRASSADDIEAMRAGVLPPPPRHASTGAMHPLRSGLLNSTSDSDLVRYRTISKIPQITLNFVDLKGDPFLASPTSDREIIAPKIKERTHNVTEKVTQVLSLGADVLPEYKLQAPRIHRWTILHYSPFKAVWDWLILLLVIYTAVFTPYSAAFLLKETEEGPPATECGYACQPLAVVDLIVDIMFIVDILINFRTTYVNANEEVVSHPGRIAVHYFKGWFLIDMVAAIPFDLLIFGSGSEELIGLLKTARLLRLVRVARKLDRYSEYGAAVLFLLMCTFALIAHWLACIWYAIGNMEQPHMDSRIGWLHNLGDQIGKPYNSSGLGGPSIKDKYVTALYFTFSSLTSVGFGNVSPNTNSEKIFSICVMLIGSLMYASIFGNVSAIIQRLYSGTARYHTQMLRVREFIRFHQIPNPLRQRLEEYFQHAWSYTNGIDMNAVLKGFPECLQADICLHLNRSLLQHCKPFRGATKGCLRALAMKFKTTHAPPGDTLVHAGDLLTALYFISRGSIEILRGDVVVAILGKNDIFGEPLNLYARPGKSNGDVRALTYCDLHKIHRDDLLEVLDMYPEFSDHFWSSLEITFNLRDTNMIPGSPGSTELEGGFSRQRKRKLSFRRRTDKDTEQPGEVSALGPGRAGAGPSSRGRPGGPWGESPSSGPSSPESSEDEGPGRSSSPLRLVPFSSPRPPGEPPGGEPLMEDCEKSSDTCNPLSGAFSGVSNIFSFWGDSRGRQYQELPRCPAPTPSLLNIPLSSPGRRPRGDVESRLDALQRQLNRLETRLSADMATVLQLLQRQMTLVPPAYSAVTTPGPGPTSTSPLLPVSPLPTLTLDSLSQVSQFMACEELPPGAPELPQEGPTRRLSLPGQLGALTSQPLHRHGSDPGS

Going from `CC1CN(c2nc(Nc3ccccc3)nc(N)c2[N+](=O)[O-])CC(C)O1` (centres unmarked) to `Cc1cccc(-c2nc(CS(=O)CC(=O)N3CC(C)CC(C)C3)c(C)o2)c1` (centres unmarked), the “hERG current change (%, negative = inhibition) at 10uM” value falls from -22.2% to -25.3%.

Compared with `C=CCn1c(CCNC(=O)c2ccccc2F)nnc1SCC(=O)Nc1nc(C)cs1`, `O=C(CSc1nc2ccccc2s1)Nc1ncccn1` is higher in “hERG current change (%, negative = inhibition) at 10uM” value: -5.2% for the first, 13.4% for the second.

First: N#C/C(=C(/O)COC(=O)c1cccnc1Cl)c1nc2ccccc2[nH]1
Second: COC(=O)c1[nH]c2ccccc2c1NC(=O)CN1CCN(C(=O)c2ccco2)CC1
The “hERG current change (%, negative = inhibition) at 10uM” value of the first is higher: 25.6% for the first, -32.8% for the second.

Compared with `N#Cc1sc2nc3c(c(-c4ccco4)c2c1N)CCCC3`, `CN1CCc2nc3sc(C#N)c(N)c3c(-c3cccs3)c2C1` is lower in “hERG current change (%, negative = inhibition) at 10uM” value: -3.21% for the first, -56.8% for the second.

Compared with `Cc1cccc(NC(=O)c2sc3nc4c(c(-c5cccs5)c3c2N)CN(C)CC4)c1`, `CC(C)NC(=O)c1sc2nc3c(c(-c4cccs4)c2c1N)CN(C)CC3` is higher in “hERG current change (%, negative = inhibition) at 10uM” value: -51.6% for the first, -25.8% for the second.

Going from `COC(=O)c1sc2nc3c(c(-c4cccs4)c2c1N)CCCC3` to `Cc1cccc(NC(=O)c2sc3nc4c(c(-c5ccco5)c3c2N)CCC4)c1`, the “hERG current change (%, negative = inhibition) at 10uM” value falls from 9.57% to -3.19%.

Going from `O=C(O)C1CC=CCC1C(=O)NC12CC3CC(CC(C3)C1)C2` (centres unmarked) to `COC(=O)c1[nH]c2ccc(C)cc2c1NC(=O)CN1CCC(C)CC1`, the “hERG current change (%, negative = inhibition) at 10uM” value falls from 3.51% to -8.97%.

Going from `O=S(=O)(c1cccs1)N1CCc2ccccc2C1` to `COC(=O)c1[nH]c2ccc(C)cc2c1NC(=O)CN1CCN(c2ccccc2)CC1`, the “hERG current change (%, negative = inhibition) at 10uM” value falls from -5.63% to -13.7%.

First: COC(=O)c1[nH]c2cc(C)ccc2c1NC(=O)CN1CCN(C(=O)c2ccco2)CC1
Second: COC(=O)c1[nH]c2cccc(C)c2c1NC(=O)CN1CCN(C(=O)c2ccco2)CC1
The “hERG current change (%, negative = inhibition) at 10uM” value of the first is lower: -54.3% for the first, -16.9% for the second.

First: COC(=O)c1[nH]c2ccc(C)cc2c1NC(=O)CN1CCN(C(=O)c2ccccc2)CC1.Cl
Second: COC(=O)c1ccc(Oc2c(C)oc3cc(OCc4cnn(-c5ccccc5)c4)ccc3c2=O)cc1
The “hERG current change (%, negative = inhibition) at 10uM” value of the first is lower: -52.1% for the first, 1.08% for the second.

Compared with `Cc1nc2cc(C(=O)O)ccc2s1`, `CCOc1cc(/C=N/NC(=O)c2cccnc2)cc(Br)c1OCC(N)=O` is lower in “hERG current change (%, negative = inhibition) at 10uM” value: 5.41% for the first, -22.5% for the second.

With `O=C(CCc1nnc(Cc2cccc(C(F)(F)F)c2)o1)NC1CC1` the “hERG current change (%, negative = inhibition) at 10uM” value was 32.2%.
